# Screening data (PubChem)
# Shown is part of a subset that was picked to be rich in hits.
# Shiga toxin inh: A qHTS for Small Molecule Inhibitors of Shiga Toxin; 290,000 compounds, 9.2% hits; Vero cells, Shiga toxin protein synthesis inhibition reporter; inhibition, % at 38.7 µM; in the data active means inhibition mostly above about 28%, no sharp cut-off; inactive means mostly below about 43%; further: 0% is about no effect
# SARS PLP yeast: qHTS of Yeast-based Assay for SARS-CoV PLP; S. cerevisiae expressing SARS-CoV PLpro, growth rescue; Potency, µM (doses to about 32.9 µM), for the others: at the highest dose activity, positive = growth rescue, actives largely listed as activators; 330,000 compounds, 0.19% hits; further: potency means the concentration at half of the fitted maximal effect; 0% is about no effect; nearly all actives have a fitted effect of over 55% in size
# NS1 function inh: qHTS Assay for Inhibitors of Influenza NS1 Protein Function. AID 2326, 2010. 270,000 compounds, 0.4% hits. Potency, µM (series often up to 46.1 µM), for the others: at the top dose activity, positive = more growth; further: potency means the concentration at half of the fitted maximal effect; actives are rising curves; nearly all actives have a fitted effect of over 50% in size
#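 In this qHTS, NS1 from influenza A is expressed in budding yeast, where it slows growth. Cells are switched from glucose to 2% galactose medium (pH 6.0, -URA), treated with compound, and growth recovery is read at OD600.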
# Tb PYK inh: qHTS of Trypanosoma Brucei Inhibitors | pyruvate kinase (Trypanosoma brucei), Q57TT1 | TbPYK enzyme, Kinase-Glo Plus ATP luminescence, 45 min | Potency, µM (highest dose often 76.8 µM), for the others: top-dose activity, negative = inhibition, hits mostly inhibitors | 410,000 compounds, 0.12% hits | AID 624173, 2012; active means well fitted curve in the direction sought with a large enough effect; inconclusive means small, poorly fitted or top-dose-only effect, or another doubt; inactive means no such curve, though single readings can be large; an effect the other way counts as inactive or inconclusive; further: potency means the concentration at half of the fitted maximal effect; on the % scale 0 is the no-effect control and ±100 the full control effect; nearly all actives have a fitted effect of over 50% in size
#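 Luminescence from Kinase-Glo Plus, added after a 45-minute room-temperature reaction, served as the end-point read-out. The enzyme and substrate were preincubated with compound before ADP (130 uM final) initiated turnover. Concentration-effect curves came from normalized qHTS data.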
# LmPK inhibitor: qHTS Assay for Inhibitors of Leishmania Mexicana Pyruvate Kinase (LmPK). Potency, µM (doses to about 57.5 µM), for the others: at the highest dose activity change, negative = inhibition, actives largely listed as inhibitors. Q27686. purified LmPK, Kinase-Glo ATP luminescence, 1 h. 290,000 compounds, 0.37% hits; active means well fitted curve in the direction sought with a large enough effect; inconclusive means small, poorly fitted or top-dose-only effect, or another doubt; inactive means no such curve, though single readings can be large; an effect the other way counts as inactive or inconclusive; further: potency means the concentration at half of the fitted maximal effect; on the % scale 0 is the no-effect control and ±100 the full control effect
# Target sequence (Q27686 whole entry, looked up): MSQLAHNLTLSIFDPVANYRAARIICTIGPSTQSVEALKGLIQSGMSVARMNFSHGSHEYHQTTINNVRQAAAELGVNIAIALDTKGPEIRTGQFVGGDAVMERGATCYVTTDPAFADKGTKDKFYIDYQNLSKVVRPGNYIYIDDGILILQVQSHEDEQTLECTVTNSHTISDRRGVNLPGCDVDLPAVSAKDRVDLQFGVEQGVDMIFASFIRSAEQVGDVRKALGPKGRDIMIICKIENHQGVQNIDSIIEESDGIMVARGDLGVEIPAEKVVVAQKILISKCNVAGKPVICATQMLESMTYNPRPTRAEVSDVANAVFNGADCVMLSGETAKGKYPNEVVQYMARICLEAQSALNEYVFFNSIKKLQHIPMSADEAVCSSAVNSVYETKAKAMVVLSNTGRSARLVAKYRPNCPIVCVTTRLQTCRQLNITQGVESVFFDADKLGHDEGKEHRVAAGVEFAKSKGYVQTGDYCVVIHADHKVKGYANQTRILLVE
#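 qHTS format; LmPK 0.1 nM; substrates PEP 0.5 mM and ADP 0.1 mM. One-hour room-temperature incubation, then coupled luciferase luminescence; 0.5 nM enzyme wells mark activation.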
# Cycloheximide cs: Cycloheximide Counterscreen for Small Molecule Inhibitors of Shiga Toxin | cell reporter, cycloheximide protein synthesis inhibition counterscreen | max response, % | 300,000 compounds, 12% hits; in the data active means max response mostly above about 13%, no sharp cut-off; inactive means mostly below about 14%; further: read at 38.3 µM for the half of the compounds with a filed dose; 0% is about no effect
# * marks the source's active call; other numbers are inactive results; ? = inconclusive; nt = not tested or not shown; + = active, no number; [ ] = remark or other dose. Unless noted, the call rests on the fitted dose curve.
SMILES,Shiga toxin inh,SARS PLP yeast,NS1 function inh,Tb PYK inh,LmPK inhibitor,Cycloheximide cs
Cc1snc2sc(C(=O)c3ccc(Br)cc3)c(N)c12,28.3,-4.5%,0.6%,-4.5%,4.5%,26.6*
CCSc1nnc(NC(=O)c2cc(C)oc2C)s1,59.4*,-6.6%,-10.8%,1.0%,-14.5%,38.4*
CCC(=O)Nc1ccc(C(=O)Nc2ccc3c(c2)OCO3)cc1,6.1,-1.0%,-7.7%,-6.8%,-1.3%,15.3
COc1cc2c(cc1NC(=S)Nc1cccc3ccccc13)oc1ccccc12,103.0*,-11.0%,25.7%,-9.2%,6.3%,34.9*
C/C(=N\NC(=O)c1ccc(CSc2nncn2C)cc1)c1ccc(C#N)cc1,-9.4,8.2%,-12.4%,-0.1%,-4.2%,-1.3
COc1cccc(Nc2ncnc3ccccc23)c1,98.7*,-11.3%,-16.5%,1.1%,?,30.5*
CC(C)OCCCNC(=O)NC12CC3CC(CC(C3)C1)C2,15.0,3.6%,-7.0%,3.1%,0.3%,13.1*
CCc1nnc(NC(=O)C2Cc3ccccc3C(=O)O2)s1 (stereo not drawn),-8.4,-8.1%,-68.8%,0.3%,11.3%,-2.3
COc1cc(OC)c(OC)cc1CNCCSc1nnnn1-c1ccccc1,nt,nt,nt,2.1%,nt,nt
COc1ccc2c(c1)C(=O)/C(=C/C=C/c1ccccc1)CC2,+,3.3%,-13.1%,1.8%,-7.6%,20.6*
COc1ccc(/C=N/NC(=O)c2ccc(Br)cc2)c(OC)c1,46.8,-1.8%,nt,-4.2%,6.8%,23.4*
C/C(=N\Nc1nccnc1Cl)c1c(F)c(F)c(F)c(F)c1F,29.0,43.2%,10.4%,-3.3%,-1.3%,11.5
Nc1cc(N)nc(SCC(=O)Nc2ccc3c(c2)OCO3)n1,-0.6,15.2%,14.3%,-1.8%,1.4%,5.7
COc1ccc(COC(=O)C2CCN(S(=O)(=O)c3ccc(OC)c(OC)c3)CC2)cc1,nt,12.5%,nt,1.3%,nt,nt
CCC(=O)Nc1ccc(NC(=O)c2oc3ccccc3c2C)cc1,23.6,0.8%,-28.0%,-1.7%,-2.4%,10.4*
CC1=NN(C(N)=S)C(=O)C1N=Nc1cccc(C)c1 (stereo not drawn),23.8,1.1%,-55.1%,-1.4%,2.4%,21.6*
CC(NC(=O)c1cc(COc2c(F)cccc2F)on1)c1cnn(-c2ccccc2)c1 (stereo not drawn),75.6*,-0.3%,-10.2%,-2.8%,-2.4%,25.1*
Cc1ccc2oc(C(=O)Nc3nnc(C)s3)c(C)c2c1,49.9,0.8%,-14.8%,-2.8%,-9.2%,17.4*
O=c1c(-c2ccc([N+](=O)[O-])cc2)coc2c(O)c(O)ccc12,56.8*,-1.1%,5.7%,-3.6%,-3.3%,23.0*
COc1ccc(-c2ccc(-c3noc(C)n3)c(OC)n2)cc1,62.0,-4.7%,-28.8%,-11.3%,1.1%,22.8*
Clc1cccc(Nc2ncnc3c2nc2n3CCCCC2)c1,nt,nt,nt,6.4%,nt,nt
CC(OC(=O)c1ccc2c(=O)n3c(nc2c1)CCC3)C(=O)Nc1ccc(C(N)=O)cc1 (stereo not drawn),nt,2.0%[6.58 µM],nt,-8.7%,nt,nt
N#Cc1c(N)nc(N)nc1Nc1ccc(Br)cc1,89.7*,-0.8%,-2.6%,10.1%,1.7%,41.3*
CCN1C(=O)c2cccc3c(S(=O)(=O)N(C(C)=O)c4ccc(OC(C)=O)cc4)ccc1c23,nt,-1.5%,nt,5.7%,nt,nt
O=S(=O)(NCc1nc2ccccc2[nH]1)c1ccccc1,30.7*,-8.0%,7.9%,-2.7%,-7.7%,19.0
SMILES,Shiga toxin inh,SARS PLP yeast,NS1 function inh,Tb PYK inh,LmPK inhibitor,Cycloheximide cs
Cc1onc(-c2ccccc2Cl)c1C(=O)Nc1nc2c(s1)CCCC2,127.4*,-4.6%,-12.0%,1.0%,7.9%,69.1*
Cc1ccc(C(=O)Nc2cc3c(oc2=O)CCCC3=O)cc1,74.9*,3.0%,-17.4%,0.0%,-2.9%,44.5*
COc1ccccc1-n1cc(-c2ccc(C)cc2)[nH]c1=S,31.8*,-0.9%,0.2%,?,5.9%,23.0*
O=c1[nH][nH]c2c1[C@H](c1ccc(Cl)cc1)O[C@H](C1CCCCC1)C2,nt,nt,nt,-2.5%,nt,nt
COCCNc1cnn(-c2ccccc2)c(=O)c1Cl,39.0*,6.7%,?,5.2%,-5.2%,25.3*
O=C(c1ccc2ccccc2n1)N1CCN(c2ccccn2)CC1,-3.3,1.9%,-0.4%,1.0%,-7.3%,-3.9
Clc1ccc(CSc2snnc2-c2ccccc2)c(Cl)c1,98.5*,-18.8%,3.0%,-2.5%,-0.5%,43.3*
CC(NC(=O)CCc1nnc(CCCc2ccccc2)o1)c1ccccc1 (stereo not drawn),93.8*,0.5%,-8.1%,-7.2%,-4.8%,28.7*
O=C(O)COc1ccc(/C=N/n2c(COc3ccccc3)nc3ccccc3c2=O)cc1,39.9,7.1%,-4.7%,8.5%,2.0%,23.5
O=C(N/N=C/c1ccc(-c2ccccc2[N+](=O)[O-])o1)[C@H]1C[C@@H]1c1ccccc1,+,-18.4%,-8.3%,-13.1%,-1.5%,31.2*
Nc1cccc(CCc2nc3cc4ccccc4cc3[nH]2)c1,35.8*,3.2%,10.3%,-3.8%,4.8%,22.1*
O=C(c1cc(Br)c(Br)s1)N1CCOCC1,nt,-1.4%,nt,-0.5%,nt,nt
COc1ccc(OC)c(Cc2nnc(CCC(=O)NC(C3CC3)C3CC3)o2)c1,58.6,0.9%,0.9%,10.0%,2.0%,-2.1
N#CC1=C(S)N=C(N)C(c2nc(-c3ccccc3)cs2)C12CCCC2 (stereo not drawn),-4.9,3.2%,21.9%,0.3%,-10.0%,10.4
O=C(CCN1C(=O)C2CCCCC2C1=O)Nc1nc(-c2ccccc2)cs1 (stereo not drawn),59.2,-0.7%,-5.4%,-1.2%,4.5%,17.1*
COc1cccc(-c2cnc(C(O)c3cc(C)cc(C)c3)[nH]2)c1 (stereo not drawn),nt,nt,nt,4.3%,nt,nt
COCCN(C(=O)Nc1ccccc1OC)c1nc2ccccc2s1,29.5*,4.1%,-36.8%,3.5%,5.1%,26.3*
CN(c1cnn(-c2ccccc2)c(=O)c1Cl)n1cccc1,56.4*,0.5%,-3.3%,8.8%,4.5%,34.5*
COC(=O)c1ccccc1NC(=O)c1noc2c1CCCC2,21.2,-0.3%,-18.2%,2.0%,-0.6%,-2.6
c1ccc2c(c1)NC1(CCCCCC1)n1c-2nc2ccccc21,77.0*,-17.9%,-61.0%,2.6%,-14.3%,33.9*
O=C(Nc1ccccc1C(=O)O)c1ccccc1,-7.5,-4.2%,-4.3%,3.6%,9.3%,2.2
COc1ccc(OCCCn2c(=O)oc3ccc(C)cc32)cc1,nt,nt,nt,3.3%,nt,nt
Cn1nccc1C(=O)NC1CCCc2c1cnn2-c1cc(F)cc(F)c1 (stereo not drawn),54.2*,0.6%,-3.0%,-5.9%,-1.2%,31.8*
Cn1c(=O)c2c(nc(NCC3CCCC(CN)C3)n2Cc2ccc(Cl)cc2Cl)n(C)c1=O (stereo not drawn),-7.1,-0.2%,4.3%,-9.3%,0.5%,0.3
CCOCCCn1c(SCc2nc3ccccc3s2)nc2ccccc2c1=O,101.3*,-4.3%,16.3%,-10.7%,-0.5%,87.3*
